# Test results from PMC5540273 (PLoS ONE, 2017).
# Experiments:
# GRK3 = system: T1, GRK3
# T1 construct: gene ADRBK2
# HASPIN = system: T2, HASPIN
# T2 construct: gene GSG2
# 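Note: kd values determined as follow-up on hits from a single-replicate KINOMEscan panel screen.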
structure (smiles),measurement,setting,value
CCCc1ccc(S(=O)(=O)NC2CCN(c3ccnc(Nc4ccc(F)cc4)n3)C2)cc1 (stereo not shown) [GSK1379715],Kd,GRK1,> 10 µM
Clc1cc(Cl)cc(Nc2ccnc(Nc3cc(Cl)cc(Cl)c3)n2)c1 [GSK175726],Kd,GRK1,> 10 µM
O=C(Nc1ccc2c(c1)OCO2)NC1CCN(c2ccnc(Nc3ccc(F)cc3)n2)C1 (stereo not shown) [GSK1379724],Kd,GRK3,> 10 µM
Cc1ccc(NC(=O)Nc2cc(C(C)(C)C)nn2-c2ccccc2)cc1 [GSK1014915],Kd,GRK3,> 10 µM
O=C1NC(=O)C(N2CCc3ccccc32)=C1c1ccccc1Cl [SB-373598],Kd,HASPIN,> 10 µM
Cc1csc(-c2nc(Nc3ccncc3)c3ccccc3n2)n1 [GW869640],Kd,HASPIN,0.077 µM
Cc1nnc(-c2ccc3occ(-c4ccc(S(C)=O)cc4)c3c2)[nH]1 (stereo not shown),Kd,HIPK2,0.32 µM
